Reference: the supplement of paper PMC10127200
Counter-ions that a name gives are not always drawn.

Columns and labels:
Experiment in all cases: Euclidean distance of Cell Painting phenotypic profile (signed KS, 77 features) to DMSO centroid (dimensionless distance); 5 or 10 uM (library dependent); higher = stronger phenotypic change vs DMSO (phenoactivity)
Conditions in all cases: 48 h
[1] = test system: 786-O
Outline: (§1)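 Five cancer lines, together with a healthy fibroblast line, received library compounds for 48 h at a library-dependent 10 or 5 uM and 0.1% DMSO final. Harmony then derived 77 features from confocal 20X images (9 fields/well) of the stained cells, scoring each as a signed Kolmogorov-Smirnov statistic against same-plate vehicle wells. After plate-position correction, correlation weighting and replicate averaging at the top dose, phenoactivity was taken as each profile's Euclidean distance to the median vehicle profile.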

[2] = test system: A549
Outline: as §1

[3] = test system: DU145
Outline: as §1

[4] = test system: FB
Outline: as §1

[5] = test system: HEPG2
Outline: as §1

[6] = test system: OVCAR4
Outline: as §1

Compound | Euclidean distance [1] | Euclidean distance [2] | Euclidean distance [3] | Euclidean distance [4] | Euclidean distance [5] | Euclidean distance [6]
CC(C)(C)c1[nH]cnc1/C=c1\[nH]c(=O)/c(=C/c2ccccc2)[nH]c1=O [Plinabulin (NPI-2358)] | 3.18 | 3.25 | 4.17 | 2.89 | 4.1 | 2.86
Cc1nnc(C(C)C)n1C1C[C@H]2CC[C@@H](C1)N2CC[C@H](NC(=O)C1CCC(F)(F)CC1)c1ccccc1 (stereo in doubt) [Maraviroc] | 1.35 | 0.711 | 1.04 | 1.1 | 0.487 | 1.71
C=CCc1ccccc1OCC(O)CNC(C)C (stereo not drawn) [Alprenolol hydrochloride] | 0.84 | 0.761 | 1.36 | 1.77 | 0.91 | 1.07
CCOC(=O)C1=C[C@@H](OC(CC)CC)[C@H](NC(C)=O)[C@@H](N)C1 [Oseltamivir Phosphate] | 1.49 | 1.2 | 1.23 | 0.91 | 0.386 | 1.62
CN(C)CCOC(c1ccc(Cl)cc1)c1ccccn1 (stereo not drawn) [CarbinoxaMine Maleate] | 1.32 | 0.778 | 1.98 | 1.44 | 0.691 | 0.935
O=C(O)c1ccc(CN2CCC(CN[C@@H]3C[C@H]3c3ccccc3)CC2)cc1 | 1.04 | 1.01 | 0.946 | 1.08 | 1.11 | 1.06
CC12CC3CC(C)(C1)CC(N)(C3)C2 [Memantine HCl] | 1.1 | 0.654 | 1.66 | 1.03 | 1.95 | 1.51
CCOc1cc(N)c([N+](=O)[O-])cc1C(=O)NC1CCN(CC2CC=CCC2)CC1 (stereo not drawn) [Cinitapride Hydrogen Tartrate] | 1.33 | 1.05 | 1.38 | 1.21 | 0.924 | 1.57
CC(=O)O[C@H]1CC[C@@]2(C)C(=CC[C@@H]3[C@@H]2CC[C@]2(C)C(c4cccnc4)=CC[C@@H]32)C1 [Abiraterone Acetate] | 1.52 | 1.19 | 0.94 | 0.94 | 0.44 | 0.818
O=[N+]([O-])c1cn2c(n1)OC[C@@H](OCc1ccc(OC(F)(F)F)cc1)C2 | 1.49 | 1.06 | 0.837 | 1.12 | 0.872 | 1.03
NS(=O)(=O)Cc1noc2ccccc12 [Zonisamide] | 1.61 | 0.951 | 0.986 | 0.762 | 0.835 | 1.9
C[C@](N)(Cc1ccc(O)c(O)c1)C(=O)O [Methyldopa] | 1.49 | 0.734 | 1.09 | 0.909 | 0.55 | 0.729
C=CC(=O)Nc1cc(Nc2nccc(-c3cn(C)c4ccccc34)n2)c(OC)cc1N(C)CCN(C)C [Osimertinib (AZD9291)] | 4.93 | 4.24 | 4.29 | 5.35 | 5.16 | 4.21
CC1(C)S[C@@H]2[C@H](NC(=O)[C@H](NC(=O)N3CCN(S(C)(=O)=O)C3=O)c3ccccc3)C(=O)N2[C@H]1C(=O)O [Mezlocillin Sodium] | 1.2 | 0.987 | 1.43 | 1.15 | 1.72 | 0.751
NC(=O)NCCC[C@H](N)C(=O)O [L-Citrulline] | 1.08 | 0.895 | 1.37 | 0.916 | 1.27 | 0.761
Cc1ccc(NC(=O)c2cccc(N(C)C)c2)cc1NC(=O)c1ccc(O)cc1 | 2.67 | 2.66 | 2.38 | 2.03 | 1.55 | 2.26
COC(=O)Nc1nc2cc([S+]([O-])c3ccccc3)ccc2[nH]1 (stereo not drawn) [Oxfendazole] | 1.09 | 0.692 | 1.08 | 0.801 | 1.42 | 1.12
C[C@@H](NC(=O)c1ncnc(N)c1Cl)c1ncc(C(=O)Nc2cc(C(F)(F)F)c(Cl)cn2)s1 | 1.57 | 2.12 | 1.59 | 1.41 | 0.931 | 1.52
CCNC(=O)c1[nH]nc(-c2cc(Cl)c(O)cc2O)c1-c1ccc(OC)cc1 | 2.94 | 3.74 | 2.8 | 3.65 | 3.19 | 2.79
NS(=O)(=O)c1cc(C2(O)NC(=O)c3ccccc32)ccc1Cl (stereo not drawn) [Chlorthalidone] | 0.738 | 0.425 | 1.18 | 1.4 | 0.481 | 0.876
C=CC(=O)N1CCC(CNc2ncnc(N)c2-c2ccc(Oc3ccccc3)cc2)CC1 [Evobrutinib] | 0.935 | 0.683 | 2.24 | 0.97 | 0.714 | 0.874
CCCOc1ccc(C(=O)OCCN(CC)CC)cc1N [Proparacaine HCl] | 1.06 | 1.11 | 1.7 | 1.27 | 0.765 | 1.27
O=C1Nc2ccc(I)cc2/C1=C/c1cc(Br)c(O)c(Br)c1 | 1.58 | 0.975 | 0.984 | 1.02 | 0.668 | 1.3
